About 79,000 compounds went through this panel and 15% of them were active in at least one assay; those are over-represented in the sample as a whole. Active and inactive are the calls of the source. No stated cut-off is given here; in the data, active means growth inhibition above about 70%; inactive means the rest.
Assays:
[1] = NCI Yeast Anticancer Drug Screen. Data for the rad52 strain (AID 147);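 further: 0% = growth of vehicle-treated control cultures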; conditions: S. cerevisiae rad52 mutant growth inhibition, stronger effect = higher value
Outline: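 Here a repair-compromised yeast strain receives each compound; its growth is then quantified and normalised to vehicle-only controls.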

[2] = NCI Yeast Anticancer Drug Screen. Data for the wt1 strain (AID 149);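 further: 0% = growth of vehicle-treated wt1 cultures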; conditions: S. cerevisiae wt1 strain (SPY 50644) growth inhibition, stronger effect = higher value
Outline: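 Measured: growth of wt1 yeast under compound versus vehicle treatment, reported as inhibition.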

[3] = NCI Yeast Anticancer Drug Screen. Data for the rad50EPP+ strain (AID 151);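 further: 0% = growth of vehicle-treated control cultures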; conditions: S. cerevisiae rad50 mutant strain, stronger effect = higher value
Outline: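 Read-out is yeast growth inhibition relative to vehicle; cells used were the rad50EPP+ strain.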

[4] = NCI Yeast Anticancer Drug Screen. Data for the mgt1 strain (AID 153); conditions: S. cerevisiae mgt1 mutant growth inhibition, stronger effect = higher value
Outline: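 Measured: inhibition of mgt1 yeast growth by compound, normalized to vehicle-treated cultures.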

[5] = NCI Yeast Anticancer Drug Screen. Data for the rad50 strain (AID 155);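 further: 0% = growth of vehicle-only cultures of the same strain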; conditions: S. cerevisiae rad50 strain growth inhibition, stronger effect = higher value
Outline: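 Growth of the mutant yeast was measured after compound exposure and referenced to vehicle-treated cultures.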

[6] = NCI Yeast Anticancer Drug Screen. Data for the mec2-1 strain (AID 157); conditions: S. cerevisiae mec2-1 strain, stronger effect = higher value
Outline: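 Using mec2-1 yeast: add compound, measure growth, express inhibition versus vehicle-treated cultures.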

[7] = NCI Yeast Anticancer Drug Screen. Data for the rad14 strain (AID 159);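 further: 0% = growth of vehicle-treated control cultures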; conditions: S. cerevisiae rad14 strain growth inhibition, stronger effect = higher value
Outline: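 Here, inhibition of yeast growth was measured after compound exposure, using a strain with a genetic defect in DNA damage repair and vehicle-treated cultures as the reference.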

[8] = NCI Yeast Anticancer Drug Screen. Data for the sgs1 mgt1 strain (AID 161);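 further: 0% = growth of cultures given vehicle only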; conditions: S. cerevisiae sgs1 mgt1 strain, stronger effect = higher value
Outline: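 Compounds are added to genetically altered yeast, and growth is compared with cultures given vehicle alone to give percent inhibition.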

[9] = NCI Yeast Anticancer Drug Screen. Data for the CLN2oe strain (AID 163);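 further: 0% = growth of vehicle-only control cultures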; conditions: S. cerevisiae CLN2oe strain, stronger effect = higher value
Outline: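 Whole-cell yeast growth assay. A strain engineered for altered cell-cycle control received compound, and inhibition relative to vehicle-treated cultures was recorded.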

[10] = NCI Yeast Anticancer Drug Screen. Data for the cln2 rad14 strain (AID 165);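 further: 0% = growth equal to vehicle treated cultures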; conditions: S. cerevisiae cln2 rad14 strain, stronger effect = higher value
Outline: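 Yeast strain cln2 rad14, bearing defects in cell cycle control and DNA repair, serves as the test system; values reflect growth inhibition compared with vehicle.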

[11] = NCI Yeast Anticancer Drug Screen. Data for the bub3 strain (AID 167); conditions: S. cerevisiae bub3 mutant strain, stronger effect = higher value
Outline: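 Whole-cell yeast assay. The mutant strain was incubated with compounds, and growth inhibition was determined by comparison with vehicle-treated cells.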

[12] = NCI Yeast Anticancer Drug Screen. Data for the wt2 strain (AID 169);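 further: 0% = growth of vehicle-treated yeast cultures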; conditions: S. cerevisiae wt2 strain growth inhibition, stronger effect = higher value
Outline: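 Treated yeast vs. vehicle-treated yeast: growth inhibition determined.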

[13] = NCI Yeast Anticancer Drug Screen. Data for the mlh1 strain (AID 171);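 further: 0% = growth of vehicle-treated control cultures of the same strain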; conditions: S. cerevisiae mlh1 strain growth inhibition, stronger effect = higher value
Outline: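 A yeast strain with a defined genetic lesion serves as the test organism. Cultures receive compound or vehicle, and growth is measured.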

[14] = NCI Yeast Anticancer Drug Screen. Data for the sgs1 strain (AID 173);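 further: 0% = growth of vehicle-only control cultures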; conditions: S. cerevisiae sgs1 mutant, stronger effect = higher value
Outline: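 A genetically defined yeast mutant is incubated with the test compound, and its growth is compared to that of the same strain given vehicle.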

[15] = NCI Yeast Anticancer Drug Screen. Data for the mlh1 rad18 strain (AID 175); conditions: S. cerevisiae mlh1 rad18 strain growth inhibition, stronger effect = higher value
Outline: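 Steps: expose repair-defective yeast to compound; measure growth; express inhibition against vehicle-treated controls.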

[16] = NCI Yeast Anticancer Drug Screen. Data for the rad18 strain (AID 177); conditions: S. cerevisiae rad18 mutant growth inhibition, stronger effect = higher value
Outline: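 Measured value is growth inhibition of a yeast strain bearing a DNA repair alteration, referenced to vehicle-treated cells.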

[17] = at 5.0 µM (retest, dose inferred, filed as 0.5)
[18] = at 50.0 µM (retest, dose inferred, filed as 5.0)

Measured: growth inhibition

CCc1cccc(C(C)C)c1NC1=C([n+]2ccc(C)cc2)C(=O)c2ccccc2C1=O
active: [1]; at 100.0 µM 83% | [5]; [18] 87% | [5]; at 50.0 µM 89.1% | [5]; at 100.0 µM 81%
inactive: [1]; at 1.2 µM 2% | [1]; at 3.7 µM 5% | [1]; at 11.0 µM 12% | [1]; at 33.0 µM 42% | [2]; at 1.2 µM -2% | [2]; at 3.7 µM -2% | [2]; at 11.0 µM -4% | [2]; at 33.0 µM -3% | [2]; at 100.0 µM 6% | [3]; at 1.2 µM 0% | [3]; at 3.7 µM 7% | [3]; at 11.0 µM 17% | [3]; at 33.0 µM 31% | [3]; at 100.0 µM 38% | [4]; at 1.2 µM 0% | [4]; at 3.7 µM -1% | [4]; at 11.0 µM -1% | [4]; at 33.0 µM 4% | [4]; at 100.0 µM 11% | [5]; at 1.2 µM -2% | [5]; at 3.7 µM 0% | [5]; [17] 37% | [5]; at 11.0 µM 25% | [5]; at 33.0 µM 63% | [6]; at 1.2 µM -1% | [6]; at 3.7 µM -3% | [6]; [17] 10% | [6]; at 11.0 µM 11% | [6]; at 33.0 µM 1% | [6]; [18] 65% | [6]; at 50.0 µM 63.1% | [6]; at 100.0 µM 17% | [7]; at 1.2 µM -1% | [7]; at 3.7 µM 4% | [7]; at 11.0 µM 4% | [7]; at 33.0 µM 5% | [7]; at 100.0 µM 21% | [8]; [17] -3% | [8]; [18] 36% | [8]; at 50.0 µM 41.2% | [9]; at 1.2 µM -3% | [9]; at 3.7 µM -2% | [9]; at 11.0 µM 1% | [9]; at 33.0 µM -2% | [9]; at 100.0 µM 11% | [10]; [17] -6% | [10]; [18] 32% | [10]; at 50.0 µM 12.7% | [11]; at 1.2 µM -8% | [11]; at 3.7 µM -4% | [11]; [17] 5% | [11]; at 11.0 µM 1% | [11]; at 33.0 µM 5% | [11]; [18] 61% | [11]; at 50.0 µM 41.5% | [11]; at 100.0 µM 25% | [12]; at 1.2 µM -2% | [12]; at 3.7 µM -2% | [12]; at 11.0 µM -2% | [12]; at 33.0 µM 1% | [12]; at 100.0 µM 6% | [13]; at 1.2 µM -4% | [13]; at 3.7 µM -6% | [13]; at 11.0 µM -4% | [13]; at 33.0 µM 2% | [13]; at 100.0 µM 9% | [14]; at 1.2 µM -3% | [14]; at 3.7 µM -3% | [14]; at 11.0 µM -2% | [14]; at 33.0 µM -2% | [14]; at 100.0 µM 18% | [15]; [17] -4% | [15]; [18] 24% | [15]; at 50.0 µM 61.5% | [16]; at 1.2 µM 0% | [16]; at 3.7 µM -3% | [16]; at 11.0 µM 0% | [16]; at 33.0 µM 1% | [16]; at 100.0 µM 17%

COc1cccc2c1C(=O)c1c(O)c3c(c(O)c1C2=O)C[C@@](O)(C(C)=O)C[C@@H]3OC1CC(N)C(OC2CC(O)C(O)C(C)O2)C(C)O1 (stereo partly specified)
inactive: [1]; at 1.2 µM 16% | [1]; at 3.7 µM 12% | [1]; at 11.0 µM 15% | [1]; at 33.0 µM 27% | [1]; at 100.0 µM 59% | [2]; at 1.2 µM -26% | [2]; at 3.7 µM -25% | [2]; at 11.0 µM -7% | [2]; at 33.0 µM -15% | [2]; at 100.0 µM -2% | [3]; at 1.2 µM 11% | [3]; at 3.7 µM 8% | [3]; at 11.0 µM 10% | [3]; at 33.0 µM 18% | [3]; at 100.0 µM 38% | [4]; at 1.2 µM -22% | [4]; at 3.7 µM -22% | [4]; at 11.0 µM -18% | [4]; at 33.0 µM -14% | [4]; at 100.0 µM -17% | [5]; at 1.2 µM 1% | [5]; at 3.7 µM 10% | [5]; [17] 36% | [5]; at 11.0 µM 17% | [5]; at 33.0 µM 28% | [5]; at 100.0 µM 59% | [6]; at 1.2 µM -25% | [6]; at 3.7 µM -20% | [6]; [17] 5% | [6]; at 11.0 µM -24% | [6]; at 33.0 µM -17% | [6]; [18] 33% | [6]; at 50.0 µM 49.1% | [6]; at 100.0 µM -8% | [7]; at 1.2 µM -10% | [7]; at 3.7 µM -11% | [7]; at 11.0 µM -9% | [7]; at 33.0 µM -1% | [7]; at 100.0 µM 15% | [8]; [17] 14% | [8]; [18] 44% | [8]; at 50.0 µM 39.8% | [9]; at 1.2 µM -14% | [9]; at 3.7 µM -10% | [9]; at 11.0 µM -12% | [9]; at 33.0 µM -6% | [9]; at 100.0 µM 6% | [10]; [17] 19% | [10]; at 50.0 µM 57.8% | [11]; at 1.2 µM -30% | [11]; at 3.7 µM -26% | [11]; [17] 4% | [11]; at 11.0 µM -31% | [11]; at 33.0 µM -23% | [11]; [18] 37% | [11]; at 50.0 µM 42.4% | [11]; at 100.0 µM -6% | [13]; at 1.2 µM -25% | [13]; at 3.7 µM -15% | [13]; at 11.0 µM -17% | [13]; at 33.0 µM -6% | [13]; at 100.0 µM -3% | [14]; at 1.2 µM -2% | [14]; at 3.7 µM -4% | [14]; at 11.0 µM -11% | [14]; at 33.0 µM -8% | [14]; at 100.0 µM 0% | [15]; [17] 18% | [15]; [18] 48% | [15]; at 50.0 µM 51.3% | [16]; at 1.2 µM -8% | [16]; at 3.7 µM -17% | [16]; at 11.0 µM -32% | [16]; at 33.0 µM -21% | [16]; at 100.0 µM -2%
active: [5]; [18] 83% | [5]; at 50.0 µM 76.8% | [10]; [18] 78%

From PubChem BioAssay (NCI)
